BCLXL inh: inhibitors of human Bcl-xL, primary screen, biochemical, fluorescence polarization, HTS. GST-Bcl-xL / FITC-Bim BH3 peptide fluorescence polarization. AID 2129, 2009. 320,000 tested, 0.7% active. inhibition, % at 10.9 µM;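 active = inhibition above the mean of all tested compounds plus 3 SD, cutoff set per campaign, cut at about 30% in these data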;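 also: 0% = DMSO wells and 100% = unlabeled Bim-BH3 peptide competitor; inhibitors lower millipolarization by displacing the labeled peptide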
E coli Lon inh: inhibitors of E. coli Lon protease, primary screen, biochemical, fluorescence polarization; purified E. coli Lon protease; inhibition, % at 7.94 µM; 360,000 tested, 0.42% active; in the data active = inhibition above about 13%, passing the limit was not always enough;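 also: 0% = enzyme with probe and DMSO and 100% = no enzyme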
MCL1 BIM primary: inhibitors of MCL1 binding to BIM-BH3, primary screen, biochemical, fluorescence polarization; Induced myeloid leukemia cell differentiation protein Mcl-1 (Homo sapiens), Q07820; 320,000 tested, 0.68% active; inhibition, % at 10.9 µM; GST-MCL1 / FITC-Bim-BH3 fluorescence polarization;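 active = inhibition above the mean inhibition of all tested compounds plus 3 SD, set per campaign, cut at about 40% in these data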;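 also: 0% = DMSO wells and 100% = unlabeled Bim-BH3 peptide control; higher means more loss of mP so more displacement of Bim peptide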
EBV gp42 block: Epstein-Barr virus gp42 inhibitors, primary screen, biochemical, uHTS, fluorescence polarization; Glycoprotein 42 (Epstein-Barr virus (strain AG876)), Q1HVG2; Fluorescence polarization binding assay, mP read-out; inhibition, % (tested at 21.74 µM); 220,000 tested, 0.42% active; in the data active = inhibition above about 50%
GLD-1 TGE inh: GLD-1/TGE RNA complex disruptors, primary screen, biochemical, fluorescence polarization | inhibition, % at 5.96 µM | AID 2280, 2010 | purified GLD-1 + fluorescein TGE RNA | Female germline-specific tumor suppressor gld-1 (Caenorhabditis elegans), Q17339 | 320,000 tested, 0.44% active;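 active = percent inhibition above a per-plate cutoff, the plate mean of test compounds plus 3 SD, cut at about 30% in these data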;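 also: 0% = DMSO wells with GLD-1 and probe and 100% = wells lacking GLD-1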
Target sequence (Q17339 whole entry, looked up): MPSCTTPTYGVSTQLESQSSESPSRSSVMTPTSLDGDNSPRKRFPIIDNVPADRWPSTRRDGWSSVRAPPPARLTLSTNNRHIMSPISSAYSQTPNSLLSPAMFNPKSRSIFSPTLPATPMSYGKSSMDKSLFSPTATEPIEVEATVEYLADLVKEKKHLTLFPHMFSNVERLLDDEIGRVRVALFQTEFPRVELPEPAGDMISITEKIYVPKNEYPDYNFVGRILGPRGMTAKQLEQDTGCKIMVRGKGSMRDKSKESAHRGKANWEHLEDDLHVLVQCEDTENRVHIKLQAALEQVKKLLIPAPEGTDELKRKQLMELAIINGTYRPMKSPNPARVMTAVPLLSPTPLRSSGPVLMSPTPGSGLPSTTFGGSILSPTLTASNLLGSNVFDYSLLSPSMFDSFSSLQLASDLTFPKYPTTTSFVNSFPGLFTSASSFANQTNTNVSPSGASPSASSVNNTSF
MEX-5 binding: MEX-5 zinc finger RNA-binding disruptors – biochemical, C. elegans, fluorescence polarization, MLPCN library, primary screen | Zinc finger protein mex-5 (Caenorhabditis elegans), Q9XUB2 | activity score (negative = inhibition of binding), % at 10 µM | AID 1832, 2009 | MEX-5/FITC-TCR2 RNA binding; stronger effect = lower value | 300,000 tested, 0.38% active;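 active = inhibition past about -25% in most replicates, and total fluorescence under double the plate's negative control median, limit read from the data; inconclusive = replicates evenly split on the limit, or fluorescence at least double controls; inactive = too little inhibition in most replicates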;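 also: 0% = DMSO and -100% = 5 µM competing unlabeled TCR2 RNA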
The depositor's hits bear a star; u = inconclusive; x = no result shown. Compounds with a hit are over-represented: about 1.4% of the library has one in this group of screens.

SMILES	BCLXL inh	E coli Lon inh	MCL1 BIM primary	EBV gp42 block	GLD-1 TGE inh	MEX-5 binding
Cc1c(N=C2N=C(NC(=O)NC(C)(C)C)c3ccccc32)c(=O)n(-c2ccccc2)n1C	2	-5	5	-8	6	-2
O=C1SC(SCc2ccccc2Cl)=N/C1=C\c1ccc(C(=O)O)cc1	8	-1	14	-2	-2	-41*
O=c1cc(O)c2ccc(O)cc2o1	5	4	2	5	9	-8
O=C1c2cccc3c([N+](=O)[O-])ccc(c23)C(=O)N1c1nccs1	31*	13	28	18	25	-1
COC(=O)c1ccc(OC(=O)c2ccccn2)cc1	-4	-9	-2	-29	6	2
CC1CN(Cc2c(O)ccc3c2oc(=O)c2ccccc23)CC(C)O1 (stereo not given)	18	-5	10	-9	-3	-29*
N=c1c(C(=O)NCc2ccco2)cc2c(=O)n3ccccc3nc2n1CCc1ccccc1	32*	-6	20	12	12	-5
O=c1[nH]c2cc3c(cc2cc1CN(CCCO)Cc1nnnn1Cc1ccc(F)cc1)OCO3	33*	13	28	-7	15	-3
N#CC1(C#N)CC(C=O)=C(N)C1(C#N)CC(=O)C12CC3CC(CC(C3)C1)C2 (stereo not given)	11	-19	-1	142*	-9	1
COc1ccccc1CCC(=O)OCc1csc(CC(=O)Nc2ccccc2C)n1	0	5	-8	x	0	-27*
CCOC(=O)c1c2c3c(cccc3[nH]c1=O)C(=O)c1ccccc1-2	54*	-2	47*	14	21	-6
CCn1nc(C(=O)Nc2ccc(S(=O)(=O)Nc3ncccn3)cc2)c2ccccc2c1=O	-6	-6	-3	-17	-1	-1
CCCCC1=CC2=CC(=O)C(C)(OC(=O)CC)C(=O)C2=CN1c1cccc(C#N)c1 (stereo not given)	31*	-17	32	x	40*	-6
CCOC(=O)C1(Cc2ccccc2)CCCN(C(=O)COc2ccccc2OC)C1 (stereo not given)	x	3	x	x	x	x
CC(=O)c1cc(NC(=O)c2ccc(Cl)cc2)c(=O)oc1/C=C/N(C)C	-69	-146	-103	-87	-151	-26*
C=CCC[C@@H](CCCCC)OC(=O)/C=C/[C@@H](O)[C@H](O)C[C@@H](O)CC=C	x	6	x	x	x	x
Cc1ccc(C)n1-c1cccc(C(=O)O)c1	26	x	71*	17	14	-93*
Cc1cccc(-c2oc3ccc(-c4ccc5c(c4)OCO5)cc3c2/C=C/c2ccc(N)cc2)c1	-4	-1	0	x	-10	-1
COc1ccc(-c2nn(-c3ccccc3)cc2/C=C2/SC(=S)N(CCC(=O)O)C2=O)cc1	6	-4	2	x	-13	2
Cc1cc2nc3ccc(=[N+](C)C)cc-3sc2cc1N	x	2	x	-8	x	-48*
COc1ccc2c(c1)c(/C=C/c1cc[n+](C)cc1)cn2C	-31	-305	-72	x	58*	u
COc1cccc2cc(-c3nc(-c4cccs4)cs3)c(=O)oc12	6	-11	3	27	1	-23
Nc1ccc2nc(CCCO)[nH]c2c1	3	-1	2	-12	0	-49*
CC[N+](CC)(CC)CCCCOc1ccc2c(c1)C(=O)c1cc(OCCCC[N+](CC)(CC)CC)ccc1-2	-13	-1	-26	-77	1	2
COc1cc(/C=N/Nc2nc3ccccc3s2)cc([N+](=O)[O-])c1O	34*	10	17	8	-5	-3
SMILES	BCLXL inh	E coli Lon inh	MCL1 BIM primary	EBV gp42 block	GLD-1 TGE inh	MEX-5 binding
CCCc1cc(=O)[nH]c(SCC(=O)Nc2cc(S(=O)(=O)N(CC)c3ccccc3)ccc2Cl)n1	x	15	x	x	-2	x
CCCCOc1ccc2c(c1)C(=O)c1cc(O)ccc1-2	5	9	9	1	139*	-1
O=[N+]([O-])c1ccc(-c2nc3ccc([N+](=O)[O-])cc3[nH]2)cc1	4	-19	8	75*	-1	-2
CCC1c2ccc(C)n2CCN1C(=O)Nc1ccccc1OC (stereo not given)	50*	16	50*	-8	50*	-6
O=C1c2cccc3cccc(c23)C(=O)N1c1nccs1	-2	-5	-2	-23	8	0
CCN1/C(=C/c2ccc3cc(C)ccc3[n+]2CC)Sc2ccccc21	-40	-178	-106	-162	57*	u
O=c1[nH]c(=O)c2[nH]c(=S)n(-c3ccccc3)c2[nH]1	x	-6	x	x	x	x
COc1ccc(CNC(=O)COC(=O)c2ccc(Br)cc2)cc1	33*	-6	2	-11	0	1
COc1ccccc1NC(=O)c1cc(C(=O)Nc2ccccc2OC)n(C)n1	6	-3	1	x	-1	-2
O=C(O)c1cc(-c2ccc(/C=c3\sc4nc5ccc(Br)cc5n4c3=O)o2)ccc1Cl	-27	x	-8	x	-52	-29*
COc1ccccc1Nc1nc2cc(C)ccc2cc1C#N	0	-4	-8	-12	-13	0
CCOCCCn1c(=N)c(C(=O)NCc2ccc3c(c2)OCO3)cc2c(=O)n3ccccc3nc21	x	x	x	11	x	-11
CC(NC(=O)c1ccnn1C)C1CCCO1 (stereo not given)	7	-1	9	-6	2	-1
COc1ccc2c(/C=C/c3cc[n+](C)cc3)c[nH]c2c1	-16	-92	-38	x	-92	u
COc1ccc2c(c1)nc(-c1cccc(Br)c1)c(=O)n2C(c1ccccn1)c1nc2ccccc2[nH]1 (stereo not given)	x	-5	x	x	x	x
COc1ccc2c(Cl)c(C(=O)N/N=C3\CCCC(=O)C3)sc2c1	40*	-141	23	-81	129*	0
CCSC1=N/C(=C\c2ccccc2)C(=O)N1	4	-6	0	-6	4	-40*
CC(C)c1nc(SCC(=O)NCC2CCCO2)c2c(=O)n(C)c(=O)n(C)c2n1 (stereo not given)	7	1	0	x	4	0
Nc1ccn([C@@H]2O[C@H](CNCc3ccc(Oc4cc(-n5cccn5)ncn4)cc3)[C@@H](O)[C@H]2O)c(=O)n1	x	-8	x	x	x	x
Cc1nc2ccccc2n1/N=C/c1ccc([N+](=O)[O-])s1	32*	-16	7	-20	8	-76*

Screening data as filed in PubChem BioAssay.
